Experimental findings from PubChem BioAssay (NCATS) are described below.

SMILES strings stand for the structures. Active and inactive are the calls of the source. The call rests on the fitted dose curve; in most records, active means well fitted curve in the direction sought with a large enough effect; inconclusive means small, poorly fitted or top-dose-only effect, or effect the other way, or another doubt; inactive means no such curve, though single readings can be large or run the other way.

The assay in a line: Inducers of the Endoplasmic Reticulum Stress Response (ERSR) in human glioma: Validation (AID 504836). To be noted: human glioma cells, ER stress response reporter; series mostly up to 38.3 µM. The procedure, abridged: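 Stably transfected U87-MG human glioma cells carrying a GRP78-based luminescent sensor were seeded at 1000 cells/well, pin-dosed with compounds and incubated 16 h. Luciferase reagent was then added, and end-point luminescence was read after 10 min at room temperature.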
For the molecule `Nc1nc2c(ncn2COC(CO)CO)c(=O)[nH]1`, the molecule was classed as inactive.

Take `CC(=O)[C@]1(O)Cc2c(O)c3c(c(O)c2[C@@H](O[C@H]2C[C@H](N)[C@H](O)[C@H](C)O2)C1)C(=O)c1ccccc1C3=O`: the molecule was called inactive.

`Nc1ncn([C@@H]2O[C@H](CO)[C@@H](O)[C@H]2O)c(=O)n1`: the molecule was classed as inactive.

As for `CCCCNC(=O)NS(=O)(=O)c1ccc(C)cc1`, the outcome was inactive.

With `C[C@]12CC[C@@H]3c4ccc(O)cc4C[C@@H](CCCCCCCCCS(=O)CCCC(F)(F)C(F)(F)F)[C@H]3[C@@H]1CC[C@@H]2O` (stereo partly specified), the molecule was called inactive.

As for `CCC1C(=O)OCC1Cc1cncn1C` (stereo unspecified), the outcome was inactive.

For `O=NN(CCCl)C(=O)NCCCl`, the molecule was classed as inactive.

As for `O=C1CCC(N2C(=O)c3ccccc3C2=O)C(=O)N1` (stereo unspecified), the molecule was classed as inactive.

Regarding `COC(=O)Nc1nc2ccc(C(=O)c3cccs3)cc2[nH]1`, the molecule was called inactive.

With `O=C1Cc2cc(CCN3CCN(c4nsc5ccccc45)CC3)c(Cl)cc2N1`, the molecule was called inactive.

As to `O=C1CCc2cc(OCCCCc3nnnn3C3CCCCC3)ccc2N1`, the molecule was classed as inactive.

As for `Cc1ccc(S(=O)(=O)NC(=O)NN2CCCCCC2)cc1`, the molecule was called inactive.

As for `CC#C[C@]1(O)CC[C@H]2[C@@H]3CCC4=CC(=O)CCC4=C3[C@@H](c3ccc(N(C)C)cc3)C[C@@]21C`, the outcome was inactive.

Take `CC(C)[N+](C)(CCOC(=O)C1c2ccccc2Oc2ccccc21)C(C)C`: the molecule was called inactive.

Regarding `Nc1nc2c(ncn2COCCO)c(=O)[nH]1`, the call was inactive.

With `Oc1ccc(C2CNCCc3c2cc(O)c(O)c3Cl)cc1` (stereo unspecified), the molecule was called inactive.

With `O=C(NCCN1CCOCC1)c1ccc(Cl)cc1`, the molecule was classed as inactive.

`O=c1n(CCCN2CCN(c3cccc(Cl)c3)CC2)nc2ccccn12`: the result was inactive.

Take `CCCC(CCC)C(=O)O`: the result was inactive.

As for `Cc1cn([C@H]2C=C[C@@H](CO)O2)c(=O)[nH]c1=O`, the result was inactive.

Turning to `CN1CCN(CCCN2c3ccccc3Sc3ccc(Cl)cc32)CC1`, the outcome was inactive.

As to `COc1cc2nc(N3CCN(C(=O)C4CCCO4)CC3)nc(N)c2cc1OC` (stereo unspecified), the molecule was classed as inactive.

Regarding `Cc1c(OCC(F)(F)F)ccnc1CS(=O)c1nc2ccccc2[nH]1` (stereo unspecified), the outcome was inactive.

As for `NC12CC3CC(CC(C3)C1)C2`, the call was inactive.

As to `Nc1nnc(-c2cccc(Cl)c2Cl)c(N)n1`, the result was inactive.

For `CN1CCN(C2=Nc3ccccc3Oc3ccc(Cl)cc32)CC1`, the molecule was classed as inactive.
